Where a structure was tested more than once in an assay, its records may differ in their call. Activity calls are given as the source filed them. How the source made its calls: active means hit-call score of the fitted dose curve at least 0.9, where 1 is the maximum; inactive means score below 0.9.
Experiment: BSK_SAg_Proliferation: Cell Proliferation Assessment in the BioMAP Diversity Plus: SAg Assay (AID 2283095);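 further: relative cell number as total protein by SRB absorbance in sub-confluent culture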
Conditions: primary human HUVEC with PBMC
Method in brief: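 Absorbance of sulforhodamine B at 560 nm reports total protein in a human vascular endothelial/PBMC co-culture after 96 h chemical exposure. Gain or loss of signal is fitted in both directions against DMSO.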

Question: Which AC50 does the source give for `O=C(O)C(F)(F)C(F)(F)C(F)(F)C(F)(F)C(F)(F)C(F)(F)C(F)(F)C(F)(F)C(F)(F)C(F)(F)F` here?
Answer: Its AC50 is 32.8 µM (active).

Question: What about the outcome of the same compound?
Answer: The outcome was “inactive”.

Question: For `O=c1[nH]c(=O)[nH]c(=O)[nH]1`, which outcome is on record?
Answer: Its outcome is “inactive”.

Question: Which outcome does the source give for `O=C(O)CCC(F)(C(F)(F)F)C(F)(F)F` here?
Answer: The outcome was “inactive”.

Question: For `CC(C)(OO)c1ccccc1`, which outcome is on record?
Answer: Its outcome is “inactive”.

Question: With `O=C(O)C(Cl)(Cl)Cl` as the compound, how does the outcome read?
Answer: The outcome was “inactive”.

Question: For `Cc1ccccc1N`, which outcome is on record?
Answer: Its outcome is “inactive”.

Question: Which outcome does the source give for `NC(=O)O` here?
Answer: Its outcome is “inactive”.

Question: Which AC50 does the source give for `C[C@@H]1C[C@@H]([C@H](O)CC2CC(=O)NC(=O)C2)C(=O)[C@@H](C)C1` here?
Answer: Its AC50 is 3.82 µM (active).

Question: For `ClCC(Cl)CCl`, which outcome is on record?
Answer: Its outcome is “inactive”.

Question: For `CC(=O)C(Cl)C(=O)N(C)C` (configuration not stated), which AC50 is on record?
Answer: The AC50 was 20 µM (active).

Question: With `CC(C)c1ccc(CO)cc1` as the compound, how does the outcome read?
Answer: Its outcome is “inactive”.

Question: Which outcome does the source give for `COc1cc(OC)nc(NC(=O)NS(=O)(=O)c2ncccc2C(=O)N(C)C)n1` here?
Answer: The outcome was “inactive”.

Question: Which outcome does the source give for `O=[N+]([O-])c1ccc2c3c(cccc13)CC2` here?
Answer: Its outcome is “inactive”.

Question: With `O=C(OC1CCCCC1)c1ccccc1C(=O)OC1CCCCC1` as the compound, how does the AC50 read?
Answer: The AC50 was 17.3 µM (active).

Question: With `CC(C)CCCCCCOC(=O)c1ccccc1C(=O)OCCCCCCC(C)C` as the compound, how does the outcome read?
Answer: The outcome was “inactive”.

Question: Which AC50 does the source give for `Oc1c(I)cc(I)cc1I` here?
Answer: The AC50 was 31.9 µM (active).

Source: PubChem BioAssay (EPA / NIEHS)
